The panel holds about 83,000 compounds, 20% with a hit somewhere; the sample as a whole holds those more often.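 Compound tested at a single concentration for 48 hours in 96-well plates; a percent growth value below 10 was scored as active.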 A number with no mark means an inactive call. The source made the active and inactive calls.
How the values were obtained:
Test in all cases: NCI-60 one-dose screen, 48 h (100 = growth as untreated, 0 = no growth, -100 = all killed)
Conditions in all cases: 10 µM unless noted
[1] = tested on: HCT-15 colon
[2] = tested on: HT29 colon
[3] = tested on: SNB-75 CNS
[4] = tested on: SNB-19 CNS
[5] = tested on: U251 CNS
[6] = tested on: PC-3 prostate
[7] = tested on: SK-MEL-5 melanoma
[8] = tested on: UACC-62 melanoma
[9] = tested on: LOX IMVI melanoma
[10] = tested on: SK-MEL-28 melanoma
[11] = tested on: SK-MEL-2 melanoma
[12] = tested on: EKVX NSCLC
[13] = tested on: SN12C renal
[14] = tested on: UO-31 renal
[15] = tested on: TK-10 renal
[16] = tested on: ACHN renal
[17] = tested on: CAKI-1 renal
[18] = tested on: A498 renal
[19] = tested on: CCRF-CEM leukemia
[20] = tested on: MOLT-4 leukemia

Structure (SMILES) | growth [1] | growth [2] | growth [3] | growth [4] | growth [5] | growth [6] | growth [7] | growth [8] | growth [9] | growth [10] | growth [11] | growth [12] | growth [13] | growth [14] | growth [15] | growth [16] | growth [17] | growth [18] | growth [19] | growth [20]
O=C(/C=C(/C=C/c1cccc2[nH]ccc12)OB(F)F)/C=C/c1cccc2[nH]ccc12 | -58.4% (active) | -52.8% (active) | -40.4% (active) | -7.8% (active) | -87% (active) | -42.5% (active) | -78.3% (active) | -51.8% (active) | -81.1% (active) | -14.3% (active) | -57.9% (active) | -30.9% (active) | -1.2% (active) | -77.6% (active) | -37.9% (active) | -70.3% (active) | -73.6% (active) | -35.2% (active) | -32.1% (active) | -11.9% (active)
O=C1Nc2ccc(I)cc2C1=O | 101% | 93.8% | 79.8% | 98.3% | 93.8% | 86.7% | 101% | 92.3% | 75.8% | 104% | 85.4% | 102% | 98% | 77.9% | 140% | 103% | 64.5% | 122% | 119% | 102%
CCCCCCCCCCCCCCCC(N)c1ccccc1 (stereo not given) | -73.9% (active) | -65.3% (active) | 66.2% | 23.9% | -93.2% (active) | 5.14% (active) | 87.8% | 79.2% | -100% (active) | 85.3% | 70.8% | 25.3% | 28% | 26.2% | 52.2% | -50.3% (active) | 9.49% (active) | 60.8% | -1.76% (active) | -38.6% (active)
COc1ccc2nc3ccc(OC)cc3c(SCCCN)c2c1 | 47.3% | 37.4% | 89.3% | 94.8% | 82.7% | 65.6% | 108% | 113% | 63.1% | 121% | 110% | 87.1% | 67.9% | 53.3% | 114% | 43.7% | 74.1% | 83.2% | 10.5% | -5.22% (active)
CN(Cc1ccc(C(F)(F)F)cc1)CC(O)C(=O)Nc1ccc(Cl)cc1 (stereo not given) | -15.4% (active) | 1.26% (active) | 24.6% | 31.4% | -82.3% (active) | 22% | 8.39% (active) | 29.7% | -85.4% (active) | 85.8% | -48.1% (active) | 12.6% | -67.6% (active) | 12.6% | 24.3% | -3.15% (active) | -59.6% (active) | -4.42% (active) | -27.4% (active) | -20.9% (active)
CCN(CC)c1ccc(/C=C/C(=O)c2ccc(Nc3nc(Nc4ccccc4)nc(Nc4ccccc4)n3)cc2)cc1 | 32.4% | 49.8% | 26.8% | 67.5% | 43.4% | 34.1% | 40.7% | 54.8% | 40.3% | 65.6% | 27.9% | 31.5% | 74% | 23.9% | 59.3% | 49.1% | 44% | 30.3% | 5.63% (active) | 22.6%
COc1ccc(C/C(C)=C(/c2ccc(OCCN3CCCCC3)cc2)c2ccc(OC(=O)NCc3ccccc3)cc2)cc1 | -85.4% (active) | -87.8% (active) | -88.9% (active) | -90.6% (active) | -97.5% (active) | -95.9% (active) | -100% (active) | -92.9% (active) | -93% (active) | -85.8% (active) | -86.2% (active) | -78.4% (active) | -88% (active) | -92.2% (active) | -90.7% (active) | -100% (active) | -95% (active) | -97.1% (active) | -44.1% (active) | -53.2% (active)
CCN(CC)CCCN1C(=O)c2c(c(C)c3c(oc4cc(O)ccc43)c2C)C1=O | -79.2% (active) | -61.8% (active) | 124% | -82.8% (active) | -88.8% (active) | -67.5% (active) | -97.7% (active) | 95.2% | -93.5% (active) | -85.1% (active) | 98% | 108% | -75% (active) | 90.8% | 112% | 51.5% | -81% (active) | 104% | -6.12% (active) | -5.26% (active)
Cc1nc2ncnc(Cl)c2[nH]1 | 100% | 80.9% | 89.1% | 99.7% | 91.3% | 90.5% | 104% | 100% | 97.5% | 115% | 104% | 103% | 99.7% | 88.3% | 94.4% | 109% | 94.7% | 97.3% | 87.7% | 94.7%
Cn1c(O)c(C=NCCN=Cc2c(O)n(C)c(=O)n(C)c2=O)c(=O)n(C)c1=O | 107% | 97.1% | 88.3% | 97.6% | 102% | 90.4% | 98.7% | 84.1% | 93.2% | 109% | 120% | 102% | 95.6% | 84.7% | 116% | 101% | 94.4% | 127% | 7.42% (active) | -46.6% (active)
CC(C)CCNC(=O)Cn1cccc(NC(=O)OCc2ccccc2)c1=O | 111% | 108% | 79.9% | 103% | 101% | 92.3% | 96.1% | 111% | 89.8% | 98.8% | 112% | 101% | 103% | 76% | 130% | 103% | 70.3% | 117% | 96.6% | 106%
CC12CCC3c4ccccc4CCC3(CO1)C2 (stereo not given) | 108% | 100% | 89.7% | 114% | 107% | 88% | 102% | 105% | 101% | 99.9% | 109% | 107% | 98.3% | 117% | 110% | 98.4% | 101% | 78.9% | 86.9% | 89.3%
CC(C)c1ccc(COCc2cc(CN3CCCC3)c(O)c3ncccc23)cc1 | -35.5% (active) | 30.5% | 25.9% | 17.3% | -13.2% (active) | 11.6% | 4.48% (active) | -9.84% (active) | -33% (active) | 27.3% | -23.9% (active) | 33.4% | 13.4% | -10.6% (active) | 4.79% (active) | 6.16% (active) | 3.91% (active) | 0.55% (active) | 1.53% (active) | -5.7% (active)
C[C@]12CC[C@@H]3c4ccc(O)c([N+](=O)[O-])c4CC[C@H]3[C@@H]1CCC2=O | 94.4% | 95.5% | 58.1% | 107% | 93.2% | 97% | 82.3% | 87.3% | 90.7% | 115% | 107% | 58.5% | 101% | 81.5% | 89% | 94.1% | 72.7% | 141% | 110% | 80.4%
COc1cc(-c2csc(NC(=O)c3cc(-n4cnc(C)c4)cc(C(F)(F)F)c3)n2)cc(OC)c1OC | 39.5% | 52.6% | 78.6% | 62.2% | 56.9% | 37.3% | 51% | 44.1% | 53.9% | 78.9% | 67.6% | 69.1% | 44.1% | 29.8% | 85.6% | 54.3% | 62.8% | 60.6% | 24.4% | 37.3%
Oc1c(Cl)cc(Cl)cc1/C=N/Nc1nnc(N/N=C/c2cc(Cl)cc(Cl)c2O)c2ccccc12 | 20.6% | 23.7% | 13% | 12.8% | 21% | 16.3% | -46.8% (active) | 13.2% | -52.3% (active) | 22.9% | 51.2% | 10.2% | 20% | 0.684% (active) | 37.8% | 7.55% (active) | -34.7% (active) | -2.98% (active) | 14% | 5.23% (active)

Reference: PubChem BioAssay (NCI)
